Measured values published in PubChem BioAssay AID743279 (National Center for Advancing Translational Sciences (NCATS), 2014).
Screen size: about 360,000 compounds; about 17,000 (4.7%) were called active. Not shown: some 5% with an inconclusive outcome. Rule as the data show it: active = activity change below about -50%; inconclusive = mostly about -30% to -49%; inactive = weaker than that. Many of the other results were omitted from the sample, so actives are more common in it than they were.

Assay: qHTS for Inhibitors of Inflammasome Signaling: IL-1-beta AlphaLISA Primary Screen
Settings: THP-1 LPS/ATP IL-1B secretion, 16 h; at 57.5 µM, stronger effect = lower value
Outline: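 THP-1 cells pretreated 1 hr with compounds (up to 57.5 uM final), then stimulated with LPS (250 ng/mL final) plus ATP (1.25 mM final); secreted IL-1B measured by AlphaLISA after 16 hr, decreased signal indicating inhibition.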
% is scaled to controls: 0 for no effect and ±100 for the full control effect.

Activity change, active:
CC(=O)Nc1ccc(Nc2c3ccccc3nc3ccccc23)cc1 -98.2%, COc1cc(OC)c(C(=O)NC2CCCCCC2)cc1OC -59.1%, Cc1cccc(C2c3[nH]c4ccccc4c3CCN2C(=O)c2cc(-c3cccn3C)n[nH]2)n1 (stereo unspecified) -60%, O=S(=O)(NCC1CCCO1)c1cnc(Cl)c(Cl)c1 (stereo unspecified) -65.5%

Activity change, inactive:
Cc1c(NC(=O)CSc2nnc(-c3cccnc3)n2N)c(=O)n(-c2ccccc2)n1C 25.5%, CC1(Oc2ccccc2-c2ccno2)CCN(Cc2ccc(-c3ccccc3)o2)C1 (stereo unspecified) 5.25%, COc1ccc(C(C)(O)c2nc(-c3cc(F)cc(F)c3)cs2)cc1 (stereo unspecified) 42.9%, CCCn1c(N)c(C(=O)CSc2nnc(Cc3cccs3)n2C2CC2)c(=O)[nH]c1=O -3.66%, CC(=O)NC(CC(=O)Nc1nc(-c2ccccc2)c(C(C)=O)s1)c1ccccc1 (stereo unspecified) -10.6%, Cc1cccc(NC(=O)NC(=S)NC(=O)c2ccccc2)c1 -7.59%, COc1cccc(CN(C)C(=O)CC[C@H]2O[C@@H](n3cnc4c(NC(=O)c5ccccc5)ncnc43)[C@H](O)[C@@H]2O)c1 -16.9%, O=C(c1ccc(Cl)c([N+](=O)[O-])c1)N1CCN(c2ccccc2)CC1 -26.9%, Cc1oc2cc3oc(=O)ccc3cc2c1C -4.45%, CCOC(=O)C1=C(c2ccccc2)NC(=O)NC1c1cc(OC)c(OC)cc1OC (stereo unspecified) -5.44%, O=S(=O)(NCC1CCCO1)c1ccc2ccccc2c1 (stereo unspecified) 1.02%, C#CCOCCOCCOCCNc1nc(N2CCN(C(=O)Cn3cc(CCCCN)nn3)CC2)nc(N2CCN(C(=O)[C@H](CCCCN)n3cc(CCC(=O)O)nn3)CC2)n1 58.3%, Cc1nc(SCc2ccc(F)cc2)c([N+](=O)[O-])[nH]1 15.4%, Cc1ccc(OCC(=O)OC(C)CN(C)Cc2ccccc2)cc1 (stereo unspecified) 11.3%, NS(=O)(=O)c1ccc(NC(=O)/C=C/c2ccccc2Cl)cc1 -17.1%, COc1ccc(NC(=O)c2cc(-c3ccc(C)o3)nc3ccccc23)cc1 -5.74%, N#CC1=C(N)Oc2cc(O)ccc2C1C1CCCCC1 (stereo unspecified) 50.4%, O=C(NCc1cccc(C(F)(F)F)c1)c1cccc(S(=O)(=O)N2CCN(Cc3ccccc3)CC2)c1 0%, Cc1nnc(NC(=O)c2ccc3nccnc3c2)s1 -17.3%, O=C(NCCc1cccc(F)c1)C1CC(O)CN1C(=O)Nc1ccccc1 (stereo unspecified) 22.4%, O=[N+]([O-])c1ccccc1Nc1ccc(O)cc1 -11.5%, CCc1nnc(NC(=O)c2cc(S(=O)(=O)N3CCN(CC)CC3)ccc2Cl)s1 18.8%
